Sm TGR inh: qHTS Assay for the Inhibitors of Schistosoma Mansoni Peroxiredoxins; purified TGR, DTNB reduction, TNB absorbance 405 nm; Potency, µM (doses to about 114 µM), actives largely listed as inhibitors; actives 3% (n = 360,000); AID 485364, 2010; active means well fitted inhibition curve with a large enough effect; inconclusive means small, poorly fitted or top-dose-only effect; inactive means no such curve, though single readings can be large or run the other way; further: nearly all actives have a fitted effect of over 60% in size
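Kinetic colorimetric format: TGR-catalysed, NADPH-driven DTNB reduction monitored via TNB absorbance. Enzyme dispensed at 20 nM; compound exposure 15 min at room temperature before reaction start.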
SARS PLpro yeast: qHTS of Yeast-based Assay for SARS-CoV PLP; S. cerevisiae expressing SARS-CoV PLpro, growth rescue; Potency, µM (titrated, usually from 32.9 µM), most hits filed as activators; actives 0.19% (n = 330,000); AID 485353, 2010; calls by dose curve; further: nearly all actives have a fitted effect of over 55% in size
Hits are given with their value; ! = not active in a repeat; [ ] = remark or other dose. Rows were chosen to be rich in hits. Some 3% of all compounds tested hit in one or more screens of this group.

c1ccc(-c2noc(-c3ccco3)n2)nc1 was read as Sm TGR inh inactive and SARS PLpro yeast inactive.
COc1ccc(-n2ncc(C(=O)NCc3cccs3)c2C2CCN(C(=O)OC(C)(C)C)CC2)cc1 was read as Sm TGR inh inactive.
`COc1ccc(N2C(=O)C(Cl)=C(Nc3ccc(OC)cc3OC)C2=O)cc1` gave Sm TGR inh 28.2µM and SARS PLpro yeast inactive.
Screening COc1ccc([C@]23Cc4cc(OC)c(OC)cc4C(O2)c2c(c4ccccc4oc2=O)O3)cc1 returned Sm TGR inh 4µM and SARS PLpro yeast inactive[6.58 µM].
For COc1ccccc1-c1noc(CCC(=O)Nc2ccc(C)cc2C)n1 the results were Sm TGR inh inactive.
`COc1ccc(/C=C2\C(=O)ON=C2c2ccccc2)cc1` gave Sm TGR inh inconclusive and SARS PLpro yeast inactive.
`O=C(CN1CCN(Cc2ccc(F)cc2)C1=O)NCc1ccccc1Cl` gave Sm TGR inh inactive.
For O=C(NC1CCCCCC1)c1ccc(CS(=O)(=O)Cc2ccccc2F)o1 the results were Sm TGR inh 22µM and SARS PLpro yeast inactive.
Screening COc1ccc(Cl)cc1NC(=O)c1c(NCc2ccc(C)o2)sc2c1CCCCC2 returned Sm TGR inh 3.5µM.
Screening O=C(Cc1ccc(-c2ccccc2)cc1)NCCS(=O)(=O)N1CCN(c2ccc(F)cc2)CC1 returned Sm TGR inh inactive.
`S=c1[nH]nc(-c2ccco2)n1/N=C/C=C/c1ccco1` gave Sm TGR inh inconclusive and SARS PLpro yeast inactive.
Screening Nc1cc(-c2ccco2)no1 returned Sm TGR inh 28µM and SARS PLpro yeast inactive.
COc1ccc(Cl)cc1NC(=S)NCc1ccccn1 was read as Sm TGR inh inactive and SARS PLpro yeast inactive.
For CCC(NC(=O)Nc1cc(Cl)ccc1OC)c1c(-n2cccc2)sc2c1CCN(C)C2 (centres undefined) the results were Sm TGR inh inactive.
O=C(c1cc2ccccc2cc1O)N1CCCC(C(F)(F)F)C1 (centres undefined) was read as Sm TGR inh 28µM and SARS PLpro yeast inactive.
For Cc1ccc(/C=c2\sc3n(c2=O)CN(c2cccc(Br)c2)CN=3)o1 the results were Sm TGR inh 25µM and SARS PLpro yeast inactive.
`CC(=O)c1cccc(NC(=O)C(C)n2c(=O)cc(-c3ccccc3)c3c(C)nn(C)c32)c1` (centres undefined) gave Sm TGR inh inactive.
For CSc1nc(-c2ccco2)nn1C(=O)c1cccs1 the results were Sm TGR inh inconclusive and SARS PLpro yeast inactive.
Cc1cc(N2CCOCC2)nc2ccc(NC(=S)NC(C)C)cc12 was read as Sm TGR inh inactive and SARS PLpro yeast inactive.
Clc1ccc(-n2ncc3c(NCc4ccco4)ncnc32)cc1 was read as Sm TGR inh inactive and SARS PLpro yeast inactive.
Screening CCc1nnc(SC(CC)C(=O)Nc2ccc(OC)c(Cl)c2)c2cc3occc3n12 (centres undefined) returned Sm TGR inh inactive.
For CC(=O)c1cccc(NC2c3ccccc3C(=O)N2Cc2ccco2)c1 (centres undefined) the results were Sm TGR inh inconclusive and SARS PLpro yeast inactive.
`Cc1cc(C(=O)N/N=C/c2ccc(Cl)c([N+](=O)[O-])c2)c(C)n1-c1ccc(F)cc1` gave Sm TGR inh inactive and SARS PLpro yeast inactive.
For O=C1CCN(c2ccc([N+](=O)[O-])cc2F)CC1 the results were Sm TGR inh 40µM and SARS PLpro yeast inactive.
For O=C1S/C(=C\c2ccc(N3CCOCC3)o2)C(=O)N1Cc1c(F)cccc1Cl the results were Sm TGR inh 2.8µM and SARS PLpro yeast inactive.
`Cc1ccccc1/C=N/Nc1ccc(Cl)nn1` gave Sm TGR inh 40µM and SARS PLpro yeast inactive.
For CCCCOc1ccc(CNC(=O)c2cnc3sc(N4CCC(C)CC4)nn3c2=O)cc1 the results were Sm TGR inh inactive.
`CCc1nnc2n1N=C(c1ccccc1)CS2` gave Sm TGR inh 45µM and SARS PLpro yeast inactive.
COc1cc(-c2nnc(SCC(=O)c3ccccc3)o2)cc(OC)c1OC was read as Sm TGR inh inactive and SARS PLpro yeast inactive.
`CC1CCN(S(=O)(=O)c2ccc3nc(NCc4ccccc4)ccc3c2)CC1` gave Sm TGR inh inactive.
Screening O=C(CS(=O)(=O)c1cccc2nsnc12)N1CCN(c2cccc(C(F)(F)F)c2)CC1 returned Sm TGR inh inactive.
CCOC(=O)C1=C(C)NC2=C(C(=O)CCC2)C1c1ccc(O)c(OCC)c1 (centres undefined) was read as Sm TGR inh inactive and SARS PLpro yeast inactive.
Screening CN(CCCNC(=O)c1cc2c(Cl)nc3ccccc3c2s1)Cc1ccccc1 returned Sm TGR inh 20µM! and SARS PLpro yeast inactive.
For COc1cccc(CNC(=O)CCn2cnc3ccccc3c2=O)c1 the results were Sm TGR inh inactive.
O=C1NC(c2ccccc2)=N/C1=C/c1ccco1 was read as Sm TGR inh 50µM and SARS PLpro yeast inactive.
Screening O=C1CCCc2c1cc(C(=O)Nc1ccc(Br)cn1)c(=O)n2-c1ccccc1 returned Sm TGR inh 18µM and SARS PLpro yeast inactive.
For CCN(C(=O)c1cc(S(=O)(=O)N2CCCC2)cn1C)c1ccc(OC)cc1 the results were Sm TGR inh inactive.
`CC(C)c1ccc(S(=O)(=O)c2nnn3c2nc(N2CCCCC2)c2sccc23)cc1` gave Sm TGR inh inactive.
For CCCCn1c(CCC(=O)O)ccc1-c1cccs1 the results were Sm TGR inh 8.9µM and SARS PLpro yeast inactive.
`COCCN(CCOC)Cc1c(O)ccc2c1O/C(=C\c1ccc(C)o1)C2=O` gave Sm TGR inh 1.8µM and SARS PLpro yeast inactive.
For O=C(NCc1ccccc1)c1ccc(Cn2c(=O)c3cccn3c3cccnc32)cc1 the results were Sm TGR inh inactive.
For C(=N\n1c2ccccc2c2ccccc21)/c1ccccc1 the results were Sm TGR inh inactive and SARS PLpro yeast inactive.
Screening O=C1CC(c2nc3ccccc3n2Cc2c(F)cccc2Cl)CN1c1cccc(C(F)(F)F)c1 (centres undefined) returned Sm TGR inh inactive.
`Cc1ccc(Sc2cc(NCCCO)c([N+](=O)[O-])c3nonc23)cc1` gave Sm TGR inh 3.55µM and SARS PLpro yeast inactive.
Screening CN1CCN(C(CNC(=O)C(=O)Nc2ccc(Cl)cc2)c2cccnc2)CC1 (centres undefined) returned Sm TGR inh inactive.
COc1cc(N/N=C/c2ccc(N(C)C)cc2)ncn1 was read as Sm TGR inh inactive and SARS PLpro yeast inactive.
`Cc1ccc(-n2nnc(-c3nc(-c4cccs4)no3)c2N)cc1C` gave Sm TGR inh inactive.
For CCc1ccc2ncc3c(-c4ccc(F)cc4)nn(CC(=O)NCc4ccccc4)c3c2c1 the results were Sm TGR inh inactive.
For CCCSCCCNC(=O)c1ccc2nc(Cc3ccccc3)oc2c1 the results were Sm TGR inh inactive.
O=S(=O)(Nc1ccc(-c2ccc(N3CCCC3)nn2)cc1)c1ccc(OC(F)(F)F)cc1 was read as Sm TGR inh inactive.

Screening results deposited in PubChem BioAssay by National Center for Advancing Translational Sciences (NCATS).
